For assay [1], the target named is Serine/threonine-protein kinase MARK2 (Homo sapiens) (UniProt Q7KZI7). To be noted: at 1 µM.
The target in assay [2] is PAS domain-containing serine/threonine-protein kinase (Homo sapiens) (UniProt Q96RG2). Conditions: at 0.1 µM.
For assay [3] the target is unchanged. To be noted: at 1 µM.
Assay [4] deals with Phosphorylase b kinase gamma catalytic chain, skeletal muscle/heart isoform (Homo sapiens) (UniProt Q16816). To be noted: at 0.1 µM.
The target is the same in assay [5]. Conditions: at 1 µM.
Assay [6] addresses T1, Phosphorylase b kinase gamma catalytic chain, liver/testis isoform (Homo sapiens) (UniProt P15735).
T1 sequence (whole entry): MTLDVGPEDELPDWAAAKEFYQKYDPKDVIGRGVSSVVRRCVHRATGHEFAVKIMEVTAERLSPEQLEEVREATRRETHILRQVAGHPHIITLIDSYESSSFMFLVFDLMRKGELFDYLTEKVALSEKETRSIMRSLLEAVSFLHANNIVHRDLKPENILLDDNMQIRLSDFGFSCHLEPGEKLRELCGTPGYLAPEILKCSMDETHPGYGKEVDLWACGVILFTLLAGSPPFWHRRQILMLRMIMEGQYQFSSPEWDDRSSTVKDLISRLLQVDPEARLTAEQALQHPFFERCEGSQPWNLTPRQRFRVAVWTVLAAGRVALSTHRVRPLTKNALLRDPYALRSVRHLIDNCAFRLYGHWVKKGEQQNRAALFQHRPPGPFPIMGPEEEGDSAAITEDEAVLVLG
Conditions: at 0.1 µM.

Assay [7] has as its target T1, Phosphorylase b kinase gamma catalytic chain, liver/testis isoform (Homo sapiens). To be noted: at 1 µM.
Assay [8] addresses Serine/threonine-protein kinase pim-1 (Homo sapiens) (UniProt P11309). Conditions: at 0.1 µM.
Assay [9] shares this target. To be noted: at 1 µM.
Assay [10] deals with Serine/threonine-protein kinase pim-2 (Homo sapiens) (UniProt Q9P1W9). Conditions: at 0.1 µM.
Chain of Serine/threonine-protein kinase pim-2 (Homo sapiens) (Q9P1W9 whole entry, looked up): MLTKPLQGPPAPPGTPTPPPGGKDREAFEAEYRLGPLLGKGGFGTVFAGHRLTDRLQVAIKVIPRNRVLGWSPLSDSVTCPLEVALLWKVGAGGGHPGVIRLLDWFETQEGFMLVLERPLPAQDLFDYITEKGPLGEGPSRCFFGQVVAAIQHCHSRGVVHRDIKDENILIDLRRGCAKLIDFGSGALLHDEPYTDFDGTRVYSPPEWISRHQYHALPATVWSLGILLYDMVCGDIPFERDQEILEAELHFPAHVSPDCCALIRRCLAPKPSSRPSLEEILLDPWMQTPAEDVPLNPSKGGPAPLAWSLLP
Assay [11] has the same target. To be noted: at 1 µM.
The target of assay [12] is Serine/threonine-protein kinase pim-3 (Homo sapiens) (UniProt Q86V86). Conditions: at 0.1 µM.
For assay [13] the target is unchanged. Conditions: at 1 µM.
Assay [14] deals with T2, MAP kinase-activated protein kinase 5 (Homo sapiens) (UniProt Q8IW41).
T2 sequence (whole entry): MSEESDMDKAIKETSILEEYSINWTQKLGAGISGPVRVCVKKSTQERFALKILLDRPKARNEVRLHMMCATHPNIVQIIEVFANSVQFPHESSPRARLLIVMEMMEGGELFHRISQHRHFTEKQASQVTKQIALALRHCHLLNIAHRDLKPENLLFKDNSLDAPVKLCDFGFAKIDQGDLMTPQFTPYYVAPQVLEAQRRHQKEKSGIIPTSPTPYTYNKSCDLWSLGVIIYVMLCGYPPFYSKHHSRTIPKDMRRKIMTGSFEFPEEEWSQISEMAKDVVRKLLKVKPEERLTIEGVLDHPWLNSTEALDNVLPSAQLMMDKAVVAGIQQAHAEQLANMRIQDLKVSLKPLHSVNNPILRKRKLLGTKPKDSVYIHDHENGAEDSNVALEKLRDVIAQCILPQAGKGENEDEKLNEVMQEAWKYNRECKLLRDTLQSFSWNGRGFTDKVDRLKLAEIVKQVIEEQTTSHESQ
Conditions: at 0.1 µM.

The target of assay [15] is T2, MAP kinase-activated protein kinase 5 (Homo sapiens). To be noted: at 1 µM.
Assay [16] addresses Serine/threonine-protein kinase SIK1 (Homo sapiens) (UniProt P57059). Conditions: at 0.1 µM.
Assay [17] has the same target. Conditions: at 1 µM.
The target in assay [18] is Serine/threonine-protein kinase SIK2 (Homo sapiens) (UniProt Q9H0K1). To be noted: at 0.1 µM.
Chain of Serine/threonine-protein kinase SIK2 (Homo sapiens) (Q9H0K1 whole entry, looked up): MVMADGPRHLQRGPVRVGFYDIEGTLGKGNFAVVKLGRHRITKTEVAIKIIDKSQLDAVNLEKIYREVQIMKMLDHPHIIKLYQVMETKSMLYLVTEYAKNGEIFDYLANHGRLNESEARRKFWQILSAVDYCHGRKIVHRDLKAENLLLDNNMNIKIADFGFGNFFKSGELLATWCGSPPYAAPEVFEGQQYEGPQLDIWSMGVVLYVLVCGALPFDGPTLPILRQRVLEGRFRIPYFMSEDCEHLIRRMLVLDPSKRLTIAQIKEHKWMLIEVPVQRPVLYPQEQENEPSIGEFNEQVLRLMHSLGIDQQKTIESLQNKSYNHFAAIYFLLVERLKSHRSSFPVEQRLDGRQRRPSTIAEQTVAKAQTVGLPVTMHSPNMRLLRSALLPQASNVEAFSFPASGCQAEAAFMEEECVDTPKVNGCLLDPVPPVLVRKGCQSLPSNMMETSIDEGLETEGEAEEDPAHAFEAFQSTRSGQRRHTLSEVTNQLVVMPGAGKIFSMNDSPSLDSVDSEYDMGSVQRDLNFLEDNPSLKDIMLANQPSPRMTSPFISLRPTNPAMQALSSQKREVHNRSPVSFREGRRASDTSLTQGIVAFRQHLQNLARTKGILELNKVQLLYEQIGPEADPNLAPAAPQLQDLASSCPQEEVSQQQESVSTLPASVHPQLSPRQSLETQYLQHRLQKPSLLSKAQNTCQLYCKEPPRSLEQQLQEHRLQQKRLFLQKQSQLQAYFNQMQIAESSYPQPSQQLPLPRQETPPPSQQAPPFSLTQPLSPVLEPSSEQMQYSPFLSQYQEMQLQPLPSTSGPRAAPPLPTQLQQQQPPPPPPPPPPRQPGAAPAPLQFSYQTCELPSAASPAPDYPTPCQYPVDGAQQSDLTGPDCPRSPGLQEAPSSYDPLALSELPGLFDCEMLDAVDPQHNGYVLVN
Assay [19] shares this target. To be noted: at 1 µM.
The target in assay [20] is T3, Serine/threonine-protein kinase TBK1 (Homo sapiens) (UniProt Q9UHD2).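 Further: values are the mean TBK1 inhibition, taken from the GSK PKIS screening data.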
T3 sequence (whole entry): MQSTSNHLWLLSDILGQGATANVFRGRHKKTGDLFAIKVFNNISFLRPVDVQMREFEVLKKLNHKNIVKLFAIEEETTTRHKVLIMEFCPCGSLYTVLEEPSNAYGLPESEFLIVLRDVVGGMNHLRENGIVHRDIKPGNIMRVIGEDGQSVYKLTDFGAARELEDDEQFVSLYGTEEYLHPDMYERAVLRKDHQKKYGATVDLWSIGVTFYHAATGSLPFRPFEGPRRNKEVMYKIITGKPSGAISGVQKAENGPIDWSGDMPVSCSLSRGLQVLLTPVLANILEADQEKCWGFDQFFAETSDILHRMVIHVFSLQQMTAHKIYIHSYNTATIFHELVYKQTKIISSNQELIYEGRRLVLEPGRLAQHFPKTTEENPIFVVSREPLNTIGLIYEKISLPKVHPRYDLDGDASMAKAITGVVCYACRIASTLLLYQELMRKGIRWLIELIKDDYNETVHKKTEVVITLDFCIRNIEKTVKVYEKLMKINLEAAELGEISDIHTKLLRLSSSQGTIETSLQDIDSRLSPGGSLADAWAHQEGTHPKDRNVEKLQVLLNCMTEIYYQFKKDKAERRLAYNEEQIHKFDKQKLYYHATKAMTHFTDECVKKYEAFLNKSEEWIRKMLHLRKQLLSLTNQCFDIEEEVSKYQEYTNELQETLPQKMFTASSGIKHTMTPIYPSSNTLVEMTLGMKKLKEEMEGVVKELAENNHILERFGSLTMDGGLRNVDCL
To be noted: at 0.1 µM.

This note sets out measurements from ChEMBL document CHEMBL1961873, “Compounds: GSK PKIS; Assays: Nanosyn kinase panel” (2012).

Chain of Serine/threonine-protein kinase pim-1 (Homo sapiens) (P11309 whole entry, looked up): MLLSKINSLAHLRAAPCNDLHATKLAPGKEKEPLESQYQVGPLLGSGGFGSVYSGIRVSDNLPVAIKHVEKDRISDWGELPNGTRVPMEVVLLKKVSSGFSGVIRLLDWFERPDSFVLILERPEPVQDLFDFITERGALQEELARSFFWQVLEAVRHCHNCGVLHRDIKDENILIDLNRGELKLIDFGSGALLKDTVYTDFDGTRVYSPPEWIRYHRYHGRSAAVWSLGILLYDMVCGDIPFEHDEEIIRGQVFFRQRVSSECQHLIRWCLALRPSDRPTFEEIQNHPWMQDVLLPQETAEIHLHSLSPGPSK
Chain of Serine/threonine-protein kinase SIK1 (Homo sapiens) (P57059 whole entry): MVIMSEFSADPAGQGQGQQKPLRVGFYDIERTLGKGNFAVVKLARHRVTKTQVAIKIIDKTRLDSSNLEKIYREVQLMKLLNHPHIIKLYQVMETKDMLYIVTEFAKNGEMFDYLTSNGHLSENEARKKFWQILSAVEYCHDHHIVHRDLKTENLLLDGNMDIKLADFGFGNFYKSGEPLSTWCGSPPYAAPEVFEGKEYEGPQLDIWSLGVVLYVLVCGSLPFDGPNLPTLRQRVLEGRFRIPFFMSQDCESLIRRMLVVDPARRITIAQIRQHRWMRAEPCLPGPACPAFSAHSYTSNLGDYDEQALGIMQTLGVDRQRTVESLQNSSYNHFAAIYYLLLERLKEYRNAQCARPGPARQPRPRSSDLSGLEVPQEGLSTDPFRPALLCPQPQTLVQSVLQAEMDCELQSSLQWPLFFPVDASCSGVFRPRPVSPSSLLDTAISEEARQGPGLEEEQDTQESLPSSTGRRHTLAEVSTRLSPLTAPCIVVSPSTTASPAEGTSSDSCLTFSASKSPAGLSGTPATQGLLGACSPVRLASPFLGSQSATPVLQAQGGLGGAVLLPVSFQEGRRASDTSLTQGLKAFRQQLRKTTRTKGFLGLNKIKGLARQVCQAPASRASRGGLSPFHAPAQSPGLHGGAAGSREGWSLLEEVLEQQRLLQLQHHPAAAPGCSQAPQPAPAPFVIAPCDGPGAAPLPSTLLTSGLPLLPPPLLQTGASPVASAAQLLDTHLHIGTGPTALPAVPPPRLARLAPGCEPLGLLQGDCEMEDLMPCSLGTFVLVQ
Chain of Phosphorylase b kinase gamma catalytic chain, skeletal muscle/heart isoform (Homo sapiens) (Q16816 whole entry, looked up, canonical isoform): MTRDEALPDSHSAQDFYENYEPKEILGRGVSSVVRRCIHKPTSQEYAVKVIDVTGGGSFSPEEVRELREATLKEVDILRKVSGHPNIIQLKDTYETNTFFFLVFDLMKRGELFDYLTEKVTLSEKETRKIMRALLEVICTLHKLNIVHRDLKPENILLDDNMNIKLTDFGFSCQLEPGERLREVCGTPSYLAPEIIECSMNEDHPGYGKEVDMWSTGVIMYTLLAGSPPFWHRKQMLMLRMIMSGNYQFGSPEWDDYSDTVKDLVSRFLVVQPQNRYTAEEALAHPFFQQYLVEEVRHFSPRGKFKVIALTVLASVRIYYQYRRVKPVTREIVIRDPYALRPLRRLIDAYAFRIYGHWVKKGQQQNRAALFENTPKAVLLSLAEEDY
Chain of PAS domain-containing serine/threonine-protein kinase (Homo sapiens) (Q96RG2 whole entry, the tested form may be a part): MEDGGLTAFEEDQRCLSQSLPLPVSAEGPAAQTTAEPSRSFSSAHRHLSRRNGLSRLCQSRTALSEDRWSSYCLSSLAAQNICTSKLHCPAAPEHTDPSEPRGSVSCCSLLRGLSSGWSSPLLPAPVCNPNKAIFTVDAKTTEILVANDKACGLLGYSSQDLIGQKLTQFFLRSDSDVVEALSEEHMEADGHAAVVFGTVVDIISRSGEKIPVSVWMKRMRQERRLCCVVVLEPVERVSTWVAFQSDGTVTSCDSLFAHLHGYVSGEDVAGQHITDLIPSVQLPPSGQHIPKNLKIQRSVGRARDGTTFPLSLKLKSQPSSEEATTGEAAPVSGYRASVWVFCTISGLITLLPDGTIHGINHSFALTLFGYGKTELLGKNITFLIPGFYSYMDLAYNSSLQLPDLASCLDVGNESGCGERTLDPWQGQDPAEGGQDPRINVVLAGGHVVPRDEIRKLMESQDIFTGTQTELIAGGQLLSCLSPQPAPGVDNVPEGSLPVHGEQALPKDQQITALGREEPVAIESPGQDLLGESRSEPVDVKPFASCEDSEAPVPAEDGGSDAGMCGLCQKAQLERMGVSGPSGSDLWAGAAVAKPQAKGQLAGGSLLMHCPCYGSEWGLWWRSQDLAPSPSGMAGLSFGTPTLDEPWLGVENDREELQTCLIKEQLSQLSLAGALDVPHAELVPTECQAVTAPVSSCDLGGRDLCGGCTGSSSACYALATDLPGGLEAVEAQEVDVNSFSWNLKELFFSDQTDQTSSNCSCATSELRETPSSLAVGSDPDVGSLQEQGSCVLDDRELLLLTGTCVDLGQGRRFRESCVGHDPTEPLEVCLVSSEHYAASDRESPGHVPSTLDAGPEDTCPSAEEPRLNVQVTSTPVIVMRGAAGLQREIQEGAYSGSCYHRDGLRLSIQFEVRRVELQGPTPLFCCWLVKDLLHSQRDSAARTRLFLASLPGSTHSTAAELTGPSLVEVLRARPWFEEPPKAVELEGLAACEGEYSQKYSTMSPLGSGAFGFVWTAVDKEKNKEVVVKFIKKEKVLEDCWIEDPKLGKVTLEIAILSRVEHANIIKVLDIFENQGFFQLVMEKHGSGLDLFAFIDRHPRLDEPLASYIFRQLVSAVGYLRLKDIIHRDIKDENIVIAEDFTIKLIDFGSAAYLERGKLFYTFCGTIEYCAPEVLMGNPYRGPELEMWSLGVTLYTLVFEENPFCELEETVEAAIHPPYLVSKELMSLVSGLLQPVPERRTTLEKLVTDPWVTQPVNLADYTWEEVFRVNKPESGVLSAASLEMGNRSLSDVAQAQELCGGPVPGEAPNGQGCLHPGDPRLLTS

`CCn1c(-c2nonc2N)nc2cncc(C(=O)N3CC[C@H](N)C3)c21`: the inhibition in assay [1] is 7.14%; in [2] it was 0.29%; in assay [3] it was 22.9%; in assay [4], 6.12%; in [5] it was 6.32%; in assay [6], 6.67%. For the same molecule, the inhibition in assay [7] stood at 5.58%; in assay [8], 74.1%; in [9], 94.2%; in assay [10] it was 9.73%; in assay [11], 48.2%; in assay [12], 51.5%. For the same molecule, the inhibition in assay [13] is 78.9%; in assay [14] it was 1.81%; in assay [15] it was 2.26%; in assay [16], 5.73%; in assay [17], 9.11%; in assay [18], 4.34%. The inhibition in assay [19] is 10.1%; in assay [20], 3.11%.

As to `COc1cc2ncn(-c3cc(OCc4ccccc4Cl)c(C(N)=O)s3)c2cc1OC`, the inhibition in [1] is 6.01%; in assay [2], -0.4%; in assay [3], -0.88%; in assay [4], 3.72%; in [5] it was 5.84%; in [6], -0.8%. Moreover, the inhibition was 1.21% in assay [7]; 0.77% in assay [8]; 2.71% in [9]; 1.11% in assay [10]; 4.79% in assay [11]; 1.01% in [12]. The inhibition was 8.63% in assay [13]; -0.46% in [14]; 0.67% in [15]; -2.01% in assay [16]; 28% in [17]; 2.69% in assay [18]. In addition, the inhibition turned out to be 26.6% in assay [19] and 3.64% in [20].

Take `COc1cc2ncn(-c3cc(OCc4ccccc4C(F)(F)F)c(C(N)=O)s3)c2cc1OC`: the inhibition in assay [1] is 12.2%; in assay [2] it was -0.15%; in [3] it was 0.3%; in assay [4], 6.17%; in assay [5] it was 8.75%; in [6] it was 5.36%. Besides, the inhibition in assay [7] is 6.56%; in assay [8] it was -0.79%; in [9] it was 2.8%; in assay [10], -3.6%; in assay [11], -2.85%; in [12], -0.3%. Besides, the inhibition is 5.54% in [13]; 1.22% in [14]; 2.23% in assay [15]; 9.96% in assay [16]; 56.6% in [17]; 5.82% in assay [18]. Besides, the results for the inhibition in assay [19] and in assay [20] were 35.4% and 3.59%, respectively.

As to `NCc1ccc(-c2nc(-c3ccc(Cl)c(O)c3)c(-c3ccncc3)[nH]2)cc1`, the inhibition in assay [1] was 2.58%; in [2], 0.34%; in assay [3] it was -0.1%; in [4] it was 0.14%; in assay [5], 3.18%; in assay [6], 0.02%. The inhibition in assay [7] was -1.08%; in assay [8], 1.18%; in [9] it was 0.18%; in assay [10], -0.05%; in [11] it was 1.13%; in assay [12], -1.17%. Moreover, the inhibition in [13] is -0.73%; in [14], -0.17%; in assay [15], -1.34%; in [16] it was 0.32%; in assay [17] it was 3.96%; in [18], -0.81%. The results for the inhibition in assay [19] and in assay [20] were 8.19% and -1.21%, respectively.

In the case of `O=C(Nc1n[nH]c2nc(-c3ccco3)c(Br)cc12)C1CC1`, the inhibition in assay [1] is 2.09%; in assay [2], 0.09%; in assay [3], -1.87%; in [4] it was 1.65%; in [5] it was 2.36%; in assay [6], 4.24%. In addition, the inhibition is 1.34% in [7]; -0.5% in [8]; 0.54% in assay [9]; -0.2% in assay [10]; 0.42% in assay [11]; -1.42% in assay [12]. Besides, the inhibition in assay [13] was -2.95%; in assay [14], 0.87%; in assay [15] it was 0.07%; in [16] it was 2.49%; in assay [17], 5.66%; in assay [18] it was 3.56%. Besides, the results for the inhibition in assay [19] and in [20] were 5% and 6.52%, respectively.

For the molecule `Cc1nnc(-c2ccc(C)c(-c3ccc(C(=O)Nc4cccc(C#N)c4)cc3)c2)o1`, the inhibition was 0.87% in [1]; 0.45% in assay [2]; 4.14% in assay [3]; 2.07% in [4]; 6.42% in [5]; 2.78% in assay [6]. In addition, the inhibition is 4.43% in assay [7]; -0.05% in [8]; 0.66% in assay [9]; 0.29% in [10]; 0.22% in assay [11]; 0.95% in [12]. The inhibition in assay [13] turned out to be 2.47%; in [14], 0.95%; in assay [15], 0.82%; in assay [16], 3.54%; in assay [17], 4.65%; in [18], 4.14%. In addition, the inhibition stood at 3.76% in assay [19] and 5.08% in assay [20].

A word on the inhibition: it is the relative decrease from the control value, in per cent.
